Compound activity from PubChem BioAssay.
PINK1 modulator = changes PINK1 expression | PINK1 immunofluorescence, high-content cytometry, 24 h | Potency, µM (series often up to 76.6 µM), inactives show top-dose activation (PINK1 increase), actives largely listed as activators | 410,000 compounds, 0.2% hits | AID 624263; active = well fitted activation curve with a large enough effect; inconclusive = small, poorly fitted or top-dose-only effect; cell line not stated here; also: % of control where 0% means no effect; nearly all actives have a fitted effect of over 65% in size
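Readout is PINK1 immunofluorescence, quantified alongside mitochondrial, cell and nuclear markers by laser-scanning microplate cytometry. Cells from a stable line were exposed to compound titrations (5 concentrations) for 24 hours, with CCCP controls.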
HTT cytoprotect = Huntington cell model cytoprotection by ATP luminescence | PC12 HTT-Q103 induced, cytoprotection, ATP luminescence, 40 h | Potency, µM (top dose mostly 56.4 µM), for inactives: cytoprotection (ATP increase), most hits filed as activators | 230,000 compounds, 0.14% hits | AID 1471; also: % of control where 0% means no effect; nearly all actives have a fitted effect of over 45% in size
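ATP quantification (ATPlite) reports survival of PC12 cells in which tebufenozide, 100 nM final, switches on Htt exon 1 with 103 glutamines linked to GFP; compounds are titrated.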
Epigenetic reg = regulators of epigenetic silencing causing reporter derepression in mouse cells; Potency, µM (doses to about 53.9 µM), for inactives: top-dose GFP activation, most hits filed as activators; murine LDR cells, GFP reporter derepression, 30 h; 280,000 compounds, 0.2% hits; also: % of control where 0% means no effect; nearly all actives have a fitted effect of over 60% in size
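Reporter derepression read as number of fluorescent GFP-positive objects, 20-120 um in size, counted by laser-scanning cytometer. Mouse LDR line with an epigenetically silenced CMV-GFP locus; compound incubation 30 h, 37 C.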
HTT aggregate = reduces HttQ103-GFP aggregates in PC12 cells; PC12 HttQ103-GFP aggregates, Acumen cytometry, 40 h; Potency, µM (series often up to 46.1 µM), for the others: at the top dose activity change, negative = inhibition, most hits filed as inhibitors; 220,000 compounds, 1.1% hits; also: % is scaled to controls: 0 for no effect and ±100 for the full control effect; nearly all actives have a fitted effect of over 60% in size
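Ecdysone-promoter PC12 model expressing HTT exon 1 Q103 fused to GFP, induced by tebufenozide at 100 nM final. Compounds titrated; aggregates sized 1–25 µm scored on a 488 nm laser cytometer.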
* = called active by the depositor; ? = inconclusive; · = no result given; [ ] = dose if it differs, or a comment. Shown is part of a subset that was picked to be rich in hits. Unless noted, calls follow the shape of the dose curve; as a rule, active = well fitted curve in the direction sought with a large enough effect; inconclusive = small, poorly fitted or top-dose-only effect, or another doubt; inactive = no such curve, though single readings can be large; an effect the other way counts as inactive or inconclusive. Potency is read from the fitted curve at half-maximal effect.

SMILES	PINK1 modulator	HTT cytoprotect	Epigenetic reg	HTT aggregate
c1ccc(CNc2c3c(nc4ccccc24)CCC3)cc1	?	-71%[10 µM]	-2%	4.5µM*
c1ccc2cc(C3N4CCCN34)ccc2c1 (stereo not given)	1%	4µM*	7%	9%
CCCN(CCC)[C@H]1CCc2c(F)ccc(O)c2C1	·	12%[1.9 µM]	4%	·
COC(=O)C1C(c2ccccc2)C2C(=O)c3c(OC)cc(OC)cc3O[C@@]12c1ccc(OC)cc1 (stereo not given in full)	·	-14%[10 µM]	1%[10.1 µM]	·
CCOP(=O)(OCC)C(O)c1cccnc1 (stereo not given)	-1%	14%[10 µM]	-4%	-3%[9.22 µM]
O=C(Nc1ccc(F)cc1)N1CC2CC(C1)c1cccc(=O)n1C2 (stereo not given)	0%	5%	-5%	0%
CCCC[C@@H](C)C[C@@H](C)C(=O)N(C)[C@@H](CC(C)C)C(=O)N[C@H](C(=O)N(C)[C@H](C(=O)N1C[C@@H](O)C[C@H]1C(=O)N1C(=O)C=C[C@@H]1C)C(C)C)C(C)OC(C)=O (stereo not given in full)	-1%	·	·	·
[Cl-].[Cl-].[Hg+2]	·	-75%	·	4µM*
NC(N)=NN=C(/C=C/c1ccc([N+](=O)[O-])o1)/C=C/c1ccc([N+](=O)[O-])o1	·	-99%	·	10µM*
COc1cc([C@@H]2c3cc4c(cc3[C@H](OC(C)=O)[C@H]3COC(=O)[C@@H]23)OCO4)cc(OC)c1OC	4%	·	·	·
CCOc1cc(C)cc2oc(=O)c3c(c12)CCCC3	8%	·	·	·
COC(=O)[C@@H]1[C@@H](O)[C@@]2(O)c3c(OC)cc(OC)cc3O[C@@]2(c2ccc(OC)cc2)[C@H]1c1ccccc1	·	-100%[10 µM]	3.5µM*	·
CCN1CCN(Cc2cc(Br)ccc2O)CC1	-2%	8%	-1%	3%
COc1cc(CN2CCN(c3cc(C)ccc3C)CC2)ccc1O	1%	-161%[0.074 µM]	0%	10µM*
C=C1C(=O)O[C@@H]2C[C@@H](C)[C@@H]3C=CC(=O)[C@@]3(C)[C@@H](OC(=O)CC(=O)O[C@H]3[C@@H]4C(=C)C(=O)O[C@@H]4C[C@@H](C)[C@@H]4C=CC(=O)[C@]43C)[C@H]12	5%	-97%[10 µM]	11%	0.63µM*
CCn1ccnc1CN1CCCC(C(=O)c2cc(F)ccc2OC)C1 (stereo not given)	1%	12%[10 µM]	4µM*	-13%[9.22 µM]
Nc1c(C(=O)Nc2ccc([As](=O)(O)O)cc2)cnc2nnnn12	·	8%[10 µM]	·	·
Cc1ccccc1-n1c(/C=C/c2ccc(N(C)C)cc2)nc2ccccc2c1=O	3%	·	10µM*	·
C[C@H]1CCC/C=C/C2C[C@H](O)CC2[C@H](O)/C=C/C(=O)O1 (stereo not given in full)	-1%	·	3%	2.8µM*
NC1C[C@H]1c1ccccc1 (stereo not given in full)	·	·	0%	·
Nc1c(C(=O)NCc2ccco2)c2nc3ccccc3nc2n1CCN1CCCCC1	-1%[38.3 µM]	-65%	-1%	3.2µM*
c1cc(CN2CCCC3(CCNCC3)C2)ccn1	0%	17%	·	·
Cc1ccccc1-n1c(/C=C/c2c(C)[nH]c3ccccc23)nc2ccccc2c1=O	0%	·	?	·
[Hg+][c]1ccccc1	-1%	-99%	·	3.2µM*
Nc1ccc2c3c(cccc13)-c1ccccc1-2	11µM*	·	·	·
SMILES	PINK1 modulator	HTT cytoprotect	Epigenetic reg	HTT aggregate
c1ccc2c(c1)OCC(C1=NCCN1)O2 (stereo not given)	3%	16µM*	-1%	17%
N#CC(C#N)=NNc1ccc(S(N)(=O)=O)cc1	0%	0%[10 µM]	0%	-13%[9.22 µM]
Cc1nn(-c2ccccc2)c(Cl)c1C1C(C#N)=C(N)Oc2c1c(=O)oc1ccccc21 (stereo not given)	1%	-12%[10 µM]	-1%	?
Nc1ccc2ccccc2c1	1%	-52%	·	·
CCN1/C(=C/C=C/C2=[N+](CC)c3ccccc3C2(C)C)C(C)(C)c2ccccc21	-2%	·	·	·
CNc1cc(Cl)c2nonc2c1[N+](=O)[O-]	1%	-147%	-5%	6.3µM*
Cc1ccc(-c2cc(-c3ccccc3)cc(-c3ccccc3)[n+]2-c2ccc(C(=O)O)cc2)cc1	0%	·	·	·
Cc1cc(OC(=O)c2cccs2)c2c3c(c(=O)oc2c1)CCCC3	0%	29%[10 µM]	0%	25µM*
